For 16 compounds, relative cell viability results are on record in the supplement of paper PMC8371130.

Where a name gives a salt, the structure may show the parent alone.

The assay concerns HL-1. Briefly: relative cell viability (CellTiter-Glo) vs DMSO control (% of DMSO control); higher = more viable cells. An outline of the steps:
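In 384-well plates, 1000 HL-1 mouse atrial cardiomyocytes per well were plated with compounds at 40, 200, 1000 or 5000 nM in 0.01% DMSO. Hypoxia at 1% O2 for 48 h began one day later and was followed by 24 h of reoxygenation, with parallel plates held in normoxia. CellTiter-Glo luminescence gave cell viability relative to vehicle-treated control cells.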

[1] abbreviates: oxygen condition: hypoxia 48 h (1% O2) + reoxygenation 24 h, 40 nM.
Setting [2] is: oxygen condition: hypoxia 48 h (1% O2) + reoxygenation 24 h, 200 nM.
[3] abbreviates: oxygen condition: hypoxia 48 h (1% O2) + reoxygenation 24 h, 1000 nM.
[4] abbreviates: oxygen condition: hypoxia 48 h (1% O2) + reoxygenation 24 h, 5000 nM.
Setting [5] is: oxygen condition: normoxia 72 h, 40 nM.
Setting [6] is: oxygen condition: normoxia 72 h, 200 nM.
Setting [7] is: oxygen condition: normoxia 72 h, 1000 nM.
Where [8] appears, read: oxygen condition: normoxia 72 h, 5000 nM.

As to `C[N+]1(C)[C@@H]2C[C@@H](OC(=O)[C@H](CO)c3ccccc3)C[C@H]1[C@@H]1O[C@@H]12` [Methscopolamine], the relative cell viability under setting [1] stood at 99.5; the relative cell viability under setting [2] was determined as 101; the relative cell viability under setting [3] is 100; the relative cell viability under setting [4] worked out at 106; the relative cell viability under setting [5] turned out to be 97.5; the relative cell viability under setting [6] worked out at 101. Besides, the relative cell viability by setting is: under setting [7], 101; under setting [8], 101.
On to `CN1[C@@H]2CC(O)C[C@H]1[C@@H]1O[C@@H]12` (stereo partly drawn) [Scopine], for which the relative cell viability runs as follows: under setting [1], 98.4; under setting [2], 101; under setting [3], 100; under setting [4], 105; under setting [5], 94.7; under setting [6], 99.2. Further, the relative cell viability came out at 96.5 under setting [7] and 105 under setting [8].
For `Cn1c(CCCC(=O)O)nc2cc(N(CCCl)CCCl)ccc21` [Bendamustine HCL], the relative cell viability under setting [1] amounted to 111; the relative cell viability under setting [2] amounted to 111; the relative cell viability under setting [3] turned out to be 108; the relative cell viability under setting [4] is 110; the relative cell viability under setting [5] worked out at 114; the relative cell viability under setting [6] was 114. This compound also returned a relative cell viability under setting [7] of 110 and a relative cell viability under setting [8] of 111.
As to `O=C(O[C@H]1C[C@H]2CC[C@@H](C1)[N+]21CCCC1)C(O)(c1ccccc1)c1ccccc1` [Trospium chloride], the relative cell viability under setting [1] was 95; the relative cell viability under setting [2] came out at 98.6; the relative cell viability under setting [3] was found to be 90.1; the relative cell viability under setting [4] came out at 105; the relative cell viability under setting [5] came to 103; the relative cell viability under setting [6] turned out to be 95.1. This compound showed a relative cell viability under setting [7] of 95.8 and a relative cell viability under setting [8] of 101.
In the case of `CCC(COC(=O)c1cc(OC)c(OC)c(OC)c1)(c1ccccc1)N(C)C` (stereo not drawn) [Trimebutine], the relative cell viability runs as follows: under setting [1], 104; under setting [2], 95.7; under setting [3], 100; under setting [4], 103; under setting [5], 98.5; under setting [6], 98.1. For the same compound, the relative cell viability reads like this: under setting [7], 101; under setting [8], 104.
Turning to `C[N+](C)(C)CCCCCCCCCC[N+](C)(C)C` [Decamethonium bromide], the relative cell viability by setting is: under setting [1], 106; under setting [2], 103; under setting [3], 107; under setting [4], 112; under setting [5], 107; under setting [6], 103. Moreover, the relative cell viability under setting [7] came to 106 and the relative cell viability under setting [8] worked out at 117.
With `CNC(=O)Oc1ccc2c(c1)[C@]1(C)CCN(C)[C@@H]1N2C` [Physostigmine Salicylate], the relative cell viability under setting [1] is 89.5; the relative cell viability under setting [2] was 84.3; the relative cell viability under setting [3] was 69.5; the relative cell viability under setting [4] was 41.9; the relative cell viability under setting [5] was found to be 84.3; the relative cell viability under setting [6] was determined as 84.1. Moreover, the relative cell viability came to 64.7 under setting [7] and 48.8 under setting [8].
Turning to `C[C@]12CCC(=O)C=C1C=C[C@@H]1[C@@H]2CC[C@@]2(C)[C@H]1CC[C@@]2(O)CCC(=O)O` [Potassium Canrenoate], the relative cell viability is, setting by setting: under setting [1], 100; under setting [2], 96.7; under setting [3], 97.6; under setting [4], 103; under setting [5], 101; under setting [6], 98.6. In addition, the relative cell viability turned out to be 94.2 under setting [7] and 108 under setting [8].
Regarding `Cc1cccc(C)c1NC(=O)CN1CCCC1=O` [Nefiracetam], the relative cell viability under setting [1] was found to be 101; the relative cell viability under setting [2] amounted to 99.1; the relative cell viability under setting [3] amounted to 102; the relative cell viability under setting [4] worked out at 104; the relative cell viability under setting [5] came to 101; the relative cell viability under setting [6] came to 97.1. For the same compound, the relative cell viability by setting is: under setting [7], 105; under setting [8], 101.
For the compound `CC(C)NCC(O)c1ccccc1Cl` (stereo not drawn) [Clorprenaline HCL], the relative cell viability under setting [1] worked out at 104; the relative cell viability under setting [2] amounted to 102; the relative cell viability under setting [3] turned out to be 106; the relative cell viability under setting [4] is 117; the relative cell viability under setting [5] came out at 105; the relative cell viability under setting [6] was found to be 102. This compound also came in with a relative cell viability under setting [7] of 103 and a relative cell viability under setting [8] of 108.
In the case of `CN1C(=O)COc2c(C(=O)NC3CN4CCC3CC4)cc(Cl)cc21` (stereo not drawn) [Azasetron HCl], the relative cell viability is, setting by setting: under setting [1], 98.7; under setting [2], 97.9; under setting [3], 105; under setting [4], 106; under setting [5], 94.8; under setting [6], 98.3. This compound also displayed a relative cell viability under setting [7] of 110 and a relative cell viability under setting [8] of 107.
`CC(O)(CS(=O)(=O)c1ccc(F)cc1)C(=O)Nc1ccc(C#N)c(C(F)(F)F)c1` (stereo not drawn) [Bicalutamide]: the relative cell viability is, setting by setting: under setting [1], 106; under setting [2], 107; under setting [3], 107; under setting [4], 104; under setting [5], 106; under setting [6], 111. Also, the relative cell viability reads like this: under setting [7], 110; under setting [8], 107.
Turning to `CCC1(c2ccc(N)cc2)CCC(=O)NC1=O` (stereo not drawn) [Aminoglutethimide], the relative cell viability under setting [1] was found to be 104; the relative cell viability under setting [2] was 99.3; the relative cell viability under setting [3] was 89.1; the relative cell viability under setting [4] came to 72.3; the relative cell viability under setting [5] was determined as 99.4; the relative cell viability under setting [6] was determined as 93.8. Also, the relative cell viability came out at 92.1 under setting [7] and 66.7 under setting [8].
On to `CCC1(c2cccc(O)c2)CCCCN(C)C1` (stereo not drawn) [Meptazinol HCl], for which the relative cell viability by setting is: under setting [1], 97.8; under setting [2], 103; under setting [3], 103; under setting [4], 109; under setting [5], 97.7; under setting [6], 98.3. Besides, the relative cell viability was 102 under setting [7] and 108 under setting [8].
`OC(c1ccccc1)(c1ccccc1)C1CCNCC1` [Azacyclonol]: the relative cell viability runs as follows: under setting [1], 104; under setting [2], 104; under setting [3], 106; under setting [4], 108; under setting [5], 108; under setting [6], 101. The same compound had a relative cell viability under setting [7] of 104 and a relative cell viability under setting [8] of 115.
Take `CNC1CC(N)C(O)C(OC2OC(CO)C(O)C3OC4(OC(C(N)CO)C(O)C(O)C4O)OC23)C1O` (stereo not drawn) [Hygromycin B]: the relative cell viability was 108 under setting [1]; 102 under setting [2]; 107 under setting [3]; 110 under setting [4]; 104 under setting [5]; 106 under setting [6]. The relative cell viability came to 110 under setting [7] and 106 under setting [8].
